Our source for the growth values is PubChem BioAssay (NCI).

Common to all, as to experiment: NCI-60 one-dose screen, 48 h (100 = growth as untreated, 0 = no growth, -100 = all killed)
Holding throughout (conditions): 10 µM unless noted

In assay [1] the test system is SK-MEL-2 melanoma.
In assay [2] the test system is EKVX NSCLC.
Assay [3] has as its system SN12C renal.
The test system of assay [4] is UO-31 renal.
Assay [5] has as its system TK-10 renal.
For assay [6], the system named is ACHN renal.
The subject of assay [7] is CAKI-1 renal.
Assay [8] concerns A498 renal.
Assay [9] deals with CCRF-CEM leukemia.
Assay [10] relates to MOLT-4 leukemia.
The test system of assay [11] is SR leukemia.
For assay [12], the system named is RPMI-8226 leukemia.
The subject of assay [13] is OVCAR-8 ovarian.
Assay [14] concerns OVCAR-5 ovarian.
For assay [15], the system named is OVCAR-4 ovarian.
For assay [16], the system named is SK-OV-3 ovarian.
Assay [17] relates to IGROV1 ovarian.
Assay [18] relates to OVCAR-3 ovarian.
Assay [19] concerns HS 578T breast.
Assay [20] deals with NCI/ADR-RES ovarian.

Compounds without any hit were thinned out: in the full panel of roughly 83,000, 20% have a hit.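 Cell lines were cultured in 96-well plates, exposed to a single compound concentration, and assessed for percent growth 48 hours later.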 Values without a mark were called inactive. Activity calls are given as the source filed them. Rule for the calls: active = growth percent below 10; inactive = the rest.

Regarding `Cc1[nH]c(C(=O)Nc2ccccc2OC2CCNC2)c(Cl)c1Cl` (stereo not given), the growth in assay [1] is 96.5%; in assay [2] it was 70.3%; in assay [3], 78.2%; in [4] it was 45.5%; in [5], 122%; in assay [6] it was 42.8%. In addition, the growth in assay [7] was 76%; in [8], 70.7%; in [9], 59.3%; in assay [10], 87.8%; in assay [11] it was 0.45% (active); in [12] it was 79%. For the same compound, the growth in assay [13] was 94%; in assay [14] it was 95.5%; in [15], 79.1%; in assay [16], 99.3%; in assay [17] it was 66.5%; in assay [18], 84.5%. Further, the growth in assay [19] is 93.2%; in assay [20], 86.7%.

On to `O=c1ccc2nc(-c3ccccc3)nn(-c3ccccn3)c-2c1`, for which the growth in assay [1] is 96.8%; in assay [2] it was 109%; in assay [3] it was 93.1%; in assay [4], 20.5%; in assay [5] it was -83.4% (active); in assay [6] it was -91.9% (active). In addition, the growth in assay [7] was 77.4%; in [8], 88.2%; in [9], 1.08% (active); in [10], -10.6% (active); in [11], 1.2% (active); in [12], 35.8%. Moreover, the growth was 80% in assay [13]; 117% in assay [14]; 83.5% in assay [15]; 83.9% in [16]; 89% in assay [17]; -14.9% (active) in [18]. In addition, the growth in [19] and in assay [20] was 101% in each case.

As to `[2H]C([2H])([2H])Oc1ccc(/C=C/C(=O)/C=C(/C=C/c2ccc(OC([2H])([2H])[2H])c(OC([2H])([2H])[2H])c2OC([2H])([2H])[2H])OB(F)F)c(OC([2H])([2H])[2H])c1OC([2H])([2H])[2H]`, the growth in [1] is 94.9%; in [2] it was 88.7%; in [3] it was 56.7%; in assay [4] it was 38.8%; in assay [5] it was 74.2%; in assay [6] it was 14.4%. Moreover, the growth is 48.6% in assay [7]; 107% in assay [8]; -2.51% (active) in [9]; 23.8% in assay [10]; 8.05% (active) in assay [11]; 18.9% in assay [12]. Besides, the growth in [13] is 9.4% (active); in assay [14], 91.1%; in [15] it was 65.2%; in [16], 103%; in assay [17], 57.1%; in assay [18], 14.5%. Moreover, the growth is 60% in assay [19] and 54.6% in [20].

In the case of `Cn1ncc(CC(=O)O)c1-n1nnc2cc(Cl)ccc2c1=O`, the growth is 99.3% in [1]; 86% in assay [2]; 92.5% in [3]; 81.1% in assay [4]; 90.7% in [5]; 94.3% in assay [6]. The growth was 87.8% in assay [7]; 134% in assay [8]; 98.1% in [9]; 100% in assay [10]; 87.6% in [11]; 106% in assay [12]. For the same compound, the growth in assay [13] was 99.6%; in assay [14] it was 98.1%; in assay [15], 94.6%; in assay [16], 111%; in [17], 103%; in [18], 114%. For the same compound, the growth in assay [19] was 91.5%; in assay [20] it was 101%.

For the compound `CN1CC(c2ccccc2)C(C(=O)c2ccc(Br)cc2)C12C(=O)Nc1ccccc12` (stereo not given), the growth in assay [1] is 99.2%; in assay [2], 91.8%; in assay [3] it was 94.5%; in assay [4] it was 65.9%; in assay [5], 109%; in assay [6], 100%. Also, the growth is 63.2% in assay [7]; 105% in [8]; 102% in assay [9]; 92.1% in [10]; 97% in [11]; 88.2% in assay [12]. The growth was 98.8% in assay [13]; 98.9% in assay [14]; 96.3% in assay [15]; 93.6% in assay [16]; 79.7% in assay [17]; 101% in [18]. Further, the figures for the growth in assay [19] and in [20] were 94.2% and 79.7%, respectively.

Regarding `CN1CCN(Cc2ccc(NC(=O)c3cc(C#Cc4cnc(N)c5ncccc45)n(C)n3)cc2C(F)(F)F)CC1`, the growth in assay [1] was 101%; in assay [2], 105%; in assay [3], 76.8%; in assay [4], 64%; in assay [5], 147%; in assay [6] it was 47.2%. Besides, the growth in assay [7] is 105%; in assay [8], 83.2%; in [9], 4.79% (active); in [10], 80.9%; in [11] it was 2.23% (active); in [12] it was 69.2%. Moreover, the growth is 69.4% in [13]; 140% in assay [14]; 114% in assay [15]; 111% in assay [16]; 113% in assay [17]; 119% in assay [18]. The growth in assay [19] is 25%; in assay [20] it was 96%.

As for `CN(C)c1ccc(/C=C/C2=[N+](C)c3ccccc3C2(C)C)cc1`, the growth in [1] was 16.4%; in assay [2], 22.6%; in [3], -9.66% (active); in [4], 19.4%; in assay [5], 30.4%; in assay [6], 14%. Moreover, the growth in assay [7] is 29.3%; in assay [8], 66.6%; in assay [9] it was 11.9%; in assay [10] it was -6.54% (active); in [11], 6.36% (active); in assay [12] it was -20.3% (active). The growth was 14.8% in assay [13]; 35.6% in assay [14]; 31.2% in [15]; 4.03% (active) in [16]; 34.7% in [17]; 10% in [18]. In addition, the growth was 43.3% in [19] and 77.8% in assay [20].
